Screens: PubChem, National Center for Advancing Translational Sciences (NCATS)
Most compounds without a hit are left out; they make up all but 2.8% or so of the library.
Pol iota inh – inhibitors of human DNA polymerase iota | Q9UNA4 | Pol iota fluorescent replication assay, 10 min | Potency, µM (titrated, usually from 115 µM), without a hit: at the highest dose activity, negative = inhibition, hits mostly inhibitors | 390,000 tested, 1% active; also: potency is read from the fitted curve at half-maximal effect
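Fluorescent replication assay read twice, at 0 min and 10 min after adding 50 nM (final) substrate. Enzyme (10 nM) and compounds were first incubated 15 min at room temperature; enzyme-free buffer wells were negative controls.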
POLK inh – inhibitors of human DNA polymerase kappa. Q9UBT6. purified Pol kappa, fluorescent DNA synthesis assay, 10 min. Potency, µM (top dose mostly 107 µM), without a hit: top-dose activity, negative = inhibition, most hits filed as inhibitors. 400,000 tested, 0.53% active; also: potency is read from the fitted curve at half-maximal effect; % is scaled to controls: 0 for no effect and ±100 for the full control effect
Target sequence (Q9UBT6 whole entry, looked up): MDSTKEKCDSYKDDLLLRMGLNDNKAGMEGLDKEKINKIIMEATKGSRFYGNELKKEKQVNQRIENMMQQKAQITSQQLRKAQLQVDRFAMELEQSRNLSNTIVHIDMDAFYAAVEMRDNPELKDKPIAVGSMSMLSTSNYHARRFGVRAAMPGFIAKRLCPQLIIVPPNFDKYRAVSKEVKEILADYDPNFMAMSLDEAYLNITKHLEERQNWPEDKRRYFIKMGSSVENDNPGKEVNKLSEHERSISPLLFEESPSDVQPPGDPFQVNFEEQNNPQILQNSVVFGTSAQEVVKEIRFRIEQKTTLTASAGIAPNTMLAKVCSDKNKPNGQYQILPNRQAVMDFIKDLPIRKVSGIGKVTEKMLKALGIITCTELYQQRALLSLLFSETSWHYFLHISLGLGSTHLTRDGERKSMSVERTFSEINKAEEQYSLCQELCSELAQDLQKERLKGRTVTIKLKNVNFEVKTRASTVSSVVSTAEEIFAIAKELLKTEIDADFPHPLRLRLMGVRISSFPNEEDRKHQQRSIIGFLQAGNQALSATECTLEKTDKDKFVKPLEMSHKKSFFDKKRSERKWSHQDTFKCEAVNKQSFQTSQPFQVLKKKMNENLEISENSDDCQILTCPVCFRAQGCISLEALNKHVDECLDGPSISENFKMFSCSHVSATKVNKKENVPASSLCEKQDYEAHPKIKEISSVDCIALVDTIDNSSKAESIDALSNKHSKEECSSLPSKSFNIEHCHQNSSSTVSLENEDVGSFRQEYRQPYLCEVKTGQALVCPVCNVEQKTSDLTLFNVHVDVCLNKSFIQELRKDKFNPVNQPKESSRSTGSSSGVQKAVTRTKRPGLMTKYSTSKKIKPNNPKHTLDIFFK
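10 nM Pol kappa was preincubated with compounds for 15 min at room temperature. Reaction started with 50 nM (final) substrate. Fluorescence read kinetically at 0 and 10 min.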
Pol eta inh – inhibitors of human DNA polymerase eta; recombinant Pol eta, fluorescent DNA replication assay; Potency, µM (highest dose often 114 µM), for inactives: at the top dose activity change, negative = inhibition, most hits filed as inhibitors; 390,000 tested, 1.2% active; also: potency is read from the fitted curve at half-maximal effect; % is scaled to controls: 0 for no effect and ±100 for the full control effect
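Pol eta at 10 nM preincubated with compounds 15 min at room temperature; reaction started with fluorescent substrate (50 nM final) and read kinetically at 0 and 10 min.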
Pol beta inh – DNA polymerase beta (human) inhibition. Pol beta primer extension/strand displacement, fluorescence kinetic. Potency, µM (highest dose often 114 µM), inactives show at the highest dose activity change, negative = inhibition, most hits filed as inhibitors. 340,000 tested, 1.3% active. AID 485314; also: potency is read from the fitted curve at half-maximal effect; % is scaled to controls: 0 for no effect and ±100 for the full control effect
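Values derive from four-parameter Hill fits of normalized kinetic data: reads at 0 and 10 min following addition of 50 nM substrate to 10 nM Pol beta preincubated 15 min with compound.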
FEN1 inh – inhibitors of human flap endonuclease 1 | P39748 | 390,000 tested, 0.35% active | Potency, µM (top dose mostly 114 µM), without a hit: at the top dose activity change, negative = inhibition, most hits filed as inhibitors | Recombinant FEN1 flap cleavage, fluorescence, 15 min; also: potency is read from the fitted curve at half-maximal effect; % is scaled to controls: 0 for no effect and ±100 for the full control effect; nearly all actives have a fitted effect of over 65% in size
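FEN1 at 10 nM preincubated with compounds 15 min at room temperature, then flap DNA substrate added at 50 nM final. Signal read at 0 and 15 min; concentration-response fitted with four-parameter Hill equation.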
PI5P4K alpha inh – PI5P4K alpha (human) kinase inhibition. P48426. 330,000 tested, 1.2% active. PI5P4Kalpha enzyme, ADP-Glo luminescence, 60 min; active compounds read low. max response, %; active = max response of -50% or lower; inconclusive = between -30% and -50%; inactive = -30% or higher; also: value at the top dose of about 77 µM; % is scaled to controls: 0 for no effect and ±100 for the full control effect
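Reactions run in 0.038 M HEPES pH 7.4, 0.28 mM EGTA, 0.1% CHAPS and 5% DMSO, with PI5P4Kalpha, substrate, compound and 5 microM ATP final, one hour at room temperature. Readout is ADP-Glo luminescence.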
Active calls of the source: *. Unless noted, calls follow the shape of the dose curve; as a rule, active = well fitted curve in the direction sought with a large enough effect; inconclusive = small, poorly fitted or top-dose-only effect, or another doubt; inactive = no such curve, though single readings can be large; an effect the other way counts as inactive or inconclusive.

`O=C(Cn1c(=O)n(Cc2ccco2)c(=O)c2c3c(sc21)CCCCC3)Nc1ccccc1` gave Pol iota inh 12.6µM*, POLK inh inconclusive, Pol eta inh 50.1µM*, Pol beta inh 31.6µM* and FEN1 inh inconclusive.
For CCn1cc2nc(SCC(=O)Nc3ccc(C)cc3)n(Cc3ccc(C)cc3)c(=O)c2n1 the results were Pol iota inh -10.9%, POLK inh -32.2%, Pol eta inh inconclusive, Pol beta inh inconclusive and FEN1 inh 8.1%.
`Cc1c(C(=O)Nc2nc(-c3ccccn3)cs2)oc2ccccc12` gave Pol iota inh inconclusive, POLK inh inconclusive, Pol eta inh inconclusive, FEN1 inh -27.5% and PI5P4K alpha inh -59.0*.
C=C(C)Cn1c(=O)c2c(nc3n2CCN3c2cc(C)cc(C)c2)n(C)c1=O was read as Pol iota inh 79.4µM*, POLK inh -5.8%, Pol eta inh -9.2%, Pol beta inh -13.1% and FEN1 inh -3.4%.
O=C(c1cccc([N+](=O)[O-])c1)N1CCN(CCc2ccncc2)CC1 was read as Pol iota inh -13.5%, POLK inh -5.7%, Pol eta inh 2.6%, Pol beta inh -16.1% and FEN1 inh 18.4%.
`COc1ccc(NC(=O)/C=C/c2cc(Br)ccc2OC)cc1` gave Pol iota inh -9.1%, POLK inh -13.7%, Pol eta inh -2.4%, Pol beta inh 39.6%, FEN1 inh -8.6% and PI5P4K alpha inh 13.6.
CC(C)C(=O)NC(c1cccs1)c1cc([N+](=O)[O-])c2cccnc2c1O (centres undefined) was read as Pol iota inh 32.7%, POLK inh -8.8%, Pol eta inh inconclusive, Pol beta inh -0.7%, FEN1 inh -20.4% and PI5P4K alpha inh -83.6*.
`COc1cc2[nH]c(=S)nc(NC3CCCCCC3)c2cc1OC` gave Pol iota inh -21.3%, POLK inh -16.4%, Pol eta inh -3.2%, Pol beta inh inconclusive, FEN1 inh 44.7µM* and PI5P4K alpha inh -25.6.
Screening CCCc1nnc(NC(=S)Nc2ccccc2)s1 returned Pol iota inh 119.9%, POLK inh -0.6%, Pol eta inh -17.0%, Pol beta inh 1.4%, FEN1 inh 4.2% and PI5P4K alpha inh 4.0.
Screening COc1cc(OC)c(OC)cc1/C=C/c1cc(C(F)(F)F)[nH]c(=O)n1 returned Pol iota inh 130.4%, POLK inh -27.6%, Pol eta inh -8.5%, Pol beta inh -21.1%, FEN1 inh -13.3% and PI5P4K alpha inh -1.9.
`CCN(CC)C(=O)C1CCCN(C(=O)Nc2ccc3nsnc3c2)C1` (centres undefined) gave Pol iota inh 0.891µM*, POLK inh -5.7%, Pol eta inh inconclusive, Pol beta inh 7.6%, FEN1 inh 8.6% and PI5P4K alpha inh 4.0.
`O=C(O)C1CCCCC1C(=O)Nc1nc(-c2ccc(Cl)s2)cs1` (centres undefined) gave Pol iota inh inconclusive, POLK inh inconclusive, Pol eta inh 44.7µM*, Pol beta inh 15.8µM*, FEN1 inh -10.2% and PI5P4K alpha inh inconclusive.
For Cc1c(C(=O)NNC(=S)Nc2ccc(S(N)(=O)=O)cc2)oc2ccccc12 the results were Pol iota inh 11.3%, POLK inh -0.7%, Pol eta inh -17.3%, Pol beta inh 9.8%, FEN1 inh -4.8% and PI5P4K alpha inh -12.6.
O=C(N/N=C/c1cccnc1)c1cc(-c2ccccc2OCc2ccccc2)n[nH]1 was read as Pol iota inh 51.3%, POLK inh -31.0%, Pol eta inh 2.5%, Pol beta inh 79.4µM*, FEN1 inh -2.7% and PI5P4K alpha inh -12.7.
`O=C(CSc1nnc(-c2ccco2)n1Cc1ccccc1)c1ccccc1` gave Pol iota inh 1.9%, POLK inh -14.5%, Pol eta inh inconclusive, Pol beta inh 5.5%, FEN1 inh -8.9% and PI5P4K alpha inh 1.5.
`CCOc1ccccc1C(=O)N/N=C/c1ccoc1` gave Pol iota inh 79.4µM*, POLK inh -28.3%, Pol eta inh -20.4%, Pol beta inh 20µM*, FEN1 inh -12.1% and PI5P4K alpha inh inconclusive.
